Assay results taken from PubChem BioAssay AID1906 (The Scripps Research Institute Molecular Screening Center, 2009).
In all, about 300,000 compounds went through this assay and about 1,500 (0.5%) were called active. The entries come from a sample that favours actives as a whole. A number with no mark means an inactive call.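 The calls were made as follows: active = inhibition above the mean of all tested compounds plus 3 SD, set per screening campaign (cut at about 17% in these data); inactive = the rest.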

What follows are compounds tested on cathepsin L1 (Fasciola hepatica) (assay: CTSL1 protease inhibition, fluke enzyme – biochemical, QFRET, fluorogenic peptide substrate, counter-screen for PFM18AAP inhibitor project, primary screen (AID 1906;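 also: 0% = plate median of test compound wells and 100% = 1 µM Z-Phe-Ala-diazomethylketone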)). Conditions: recombinant F. hepatica cathepsin L1, Z-Leu-Arg-MCA fluorescence; at 5.96 µM; hits give high values.

Row | Compound | inhibition
1 | COc1ccc(CCNC(=O)COC(=O)C2CCCCC2)cc1 | -2.54%
2 | Cc1cc(NC(=O)CCC(=O)N(c2cccc(F)c2)C(C(=O)NC2CCCC2)c2ccncc2)no1 (centres undefined) | -0.94%
3 | CCOC(=O)NN1C(=O)c2ccccc2NC1c1cccc(O)c1 (centres undefined) | 7.1%
4 | CC(C)Cc1nnc(NC(=O)CCC(=O)Nc2ccc3cn[nH]c3c2)s1 | -6.53%
5 | Cc1ccc(C(=O)N2CCN(C(=O)N3CCOCC3)CC2)cc1 | 1.67%
6 | Cc1ncn(C23CC4CC(CC(O)(C4)C2)C3)n1 | 23.6% (active)
7 | O=C(NCCC1CCCCN1S(=O)(=O)c1cccs1)C(=O)Nc1ccc(F)cc1F (centres undefined) | 2.68%
8 | Cc1ccccc1OCc1nnc(SCC(=O)N2c3ccccc3Sc3ccc(Cl)cc32)o1 | 1.54%
9 | COc1cccc(NC(=O)CN(C)CC(=O)Nc2ccc3c(c2)CCC3)c1 | 0.04%
10 | N#Cc1nc(N)nc(N(c2ccccc2)c2ccccc2)n1 | 56.4% (active)
11 | COc1cccc(-c2cc3nc4c(c(N5CCC6(CC5)OCCO6)n3n2)CCCC4)c1 | 1.28%
12 | CCn1cc(C(=O)N2CCN(C3CCCCC3)CC2)c2cc(OC)c(OC)cc2c1=O | 20.3% (active)
13 | Cc1ccc(N(C(=O)c2snc(C(N)=O)c2N)C(C(=O)NCC2CCCO2)c2c[nH]c3ccccc23)cc1 (centres undefined) | -0.55%
14 | C[C@@H](O)c1nc2ccccc2n1N | -3.93%
15 | CCOCCCNc1c(CC)c(C)c(C#N)c2nc3ccccc3n12 | 2.01%
16 | Cc1cc(NC(=O)CCC(=O)N(Cc2ccccc2)C(C(=O)NC2CCCC2)c2ccc(C)o2)no1 (centres undefined) | 29.5% (active)
17 | O=C(CN1C(=O)c2ccccc2C1=O)NCc1ccc(C(=O)O)cc1 | 10.4%
18 | CCSc1nsc(NC(=O)Nc2cccc(C(C)=O)c2)n1 | 18.9% (active)
19 | Cc1cc(C)cc(NC(=O)COc2coc(CN3CCN(c4ccccc4)CC3)cc2=O)c1 | -0.61%
20 | CC(C)N(C(=O)c1ccc(-c2ccccc2F)cc1)C(C)C | -3.72%
21 | CC(=O)c1cccc(NC(=S)N2CCN(S(C)(=O)=O)CC2)c1 | -1.96%
22 | Cc1ccc(NC(=S)N(Cc2ccco2)C(C)c2cccs2)cc1 (centres undefined) | 22.4% (active)

Row | Compound | inhibition
23 | COc1cc(OC)nc(N/N=C(\c2ccccc2)c2ccncc2)n1 | 1.22%
24 | CCOc1cc(N2CCOCC2)c(OCC)cc1NC(=O)c1ccc(C)s1 | -0.83%
25 | Cc1c(C=O)c2ccccc2n1CCOc1ccccc1 | 1.89%
26 | CC(=O)c1cccc(NC(=O)C2CCCN(S(=O)(=O)c3cccc4nonc34)C2)c1 (centres undefined) | 4.35%
27 | COc1ccc(S(=O)(=O)N2CCOC2CNC(=O)C(=O)NCc2ccncc2)cc1C (centres undefined) | -2.32%
28 | COCc1cc(C)nc(SCC(=O)Nc2cccc(C)c2)c1C#N | -0.64%
29 | Cc1ccccc1OCC(=O)Nc1nnc(S(=O)(=O)N2CCCC2)s1 | 3.28%
30 | N#Cc1ccccc1NC(=O)c1cccc(COc2ccc(Cl)cc2Cl)c1 | 2.17%
31 | COc1ccc(/C=C/CN2CCN(Cc3ccc(C)cc3)C(CCO)C2)cc1 (centres undefined) | 7.06%
32 | CCn1cnc2scc(-c3ccc(C)c(C)c3)c2c1=O | 0.4%
33 | Cc1cccc2sc(N(CCCN(C)C)C(=O)CCS(=O)(=O)c3ccccc3)nc12 | 28.5% (active)
34 | COC(=O)c1ccccc1Oc1c(F)c(F)nc(N2CCOCC2)c1F | 0.49%
35 | O=c1[nH]c(SCc2cccc(F)c2)nc2ccccc12 | -0.09%
36 | COC(=O)C1=C(NC(=O)C(C)(C)C)CCS1 | -1.55%
37 | COC(C(=O)Nc1ccc(S(=O)(=O)Nc2ccc(C)c(C)c2)cc1)c1ccccc1 (centres undefined) | 1.68%
38 | [2H]C(CCOS(N)(=O)=O)c1ccccc1 (centres undefined) | 1.8%
39 | CCOc1ccc2nc(/N=C/c3nc(-c4ccccc4)oc3O)sc2c1 | 5.43%
40 | C#CCOCCOCCOCCNc1nc(N2CCN(C(=O)C([C@@H](C)CC)n3cc(C(N)COC(=O)C(F)(F)F)nn3)CC2)nc(N2CCN(C(=O)[C@H](CCCCN)n3cc(C(N)CC(C)C)nn3)CC2)n1 (some centres undefined) | 33.1% (active)
41 | COc1ccc(CCNC(=O)C(=O)NCC2CCCN2S(=O)(=O)c2cccs2)cc1OC (centres undefined) | -2.2%
42 | Cc1cc(C(F)F)nn1CC(=O)NC1CCCCCC1 | -2.79%
43 | CCCC(O)(CCC)C(=O)NN(C(=O)CCl)c1cccc(C)c1 | 27.6% (active)
44 | Cc1ccc(NC(=S)N(CCN2CCCCC2)Cc2ccco2)cc1C | -2.51%
